Laboratory results reported in the supplement of paper PMC12339681.
Structures can show the parent of a compound that is named as a salt.

These compounds were tested on PBMC-derived induced microglia-like cells (piMGLC) (assay: synaptosome phagocytic index relative to DMSO control (fraction of DMSO); higher = more phagocytosis). Settings: concentration: 10 uM (2 uM for compounds listed in Table S2); pretreatment time: 24 h; assay time: 3 h.
Work on `O=C(O)c1ccccc1O` [Salicylic_acid] yielded a synaptosome phagocytic index of 0.557. Compound `CO[C@H]1C[C@@H]2CC[C@@H](C)[C@@](O)(O2)C(=O)C(=O)N2CCCC[C@H]2C(=O)O[C@H]([C@H](C)C[C@@H]2CC[C@@H](O)[C@H](OC)C2)CC(=O)[C@H](C)/C=C(\C)[C@@H](O)[C@@H](OC)C(=O)[C@H](C)C[C@H](C)/C=C/C=C/C=C/1C` [Rapamycin] has a synaptosome phagocytic index of 0.285. `CCCCCCCC(=O)c1c(O)cc(O)cc1CC(=O)OCC` [Cytosporone_B] was tested, and the synaptosome phagocytic index was 0.114. `CC(=O)[C@H]1CC[C@H]2[C@@H]3CC=C4C[C@@H](O)CC[C@]4(C)[C@H]3CC[C@]12C` [Pregnenolone] gave a synaptosome phagocytic index of 0.878. Compound `Cc1cnc(NC(=O)C2=C(O)c3ccccc3S(=O)(=O)N2C)s1` [Meloxicam] has a synaptosome phagocytic index of 0.731. Compound `Nc1cc(C(F)(F)F)c(-c2cc(N3CCOCC3)nc(N3CCOCC3)n2)cn1` [Buparlisib] has a synaptosome phagocytic index of 1.13. `CN1CCN(C2=Nc3ccccc3Nc3ccccc32)CC1` [Deschloroclozapine] gave a synaptosome phagocytic index of 0.876. Compound `CC(C)(O/N=C(\C(=O)N[C@@H]1C(=O)N2C(C(=O)[O-])=C(C[n+]3ccccc3)CS[C@H]12)c1csc(N)n1)C(=O)O` [Ceftazidime] has a synaptosome phagocytic index of 1.05. Compound `CNC(=O)c1cc(Oc2ccc3nc(N[C@@H]4CCCC[C@H]4O)sc3c2)ccn1` has a synaptosome phagocytic index of 1.21. In the case of `CC(C)(C)c1cnc(CSc2cnc(NC(=O)C3CCNCC3)s2)o1`, the synaptosome phagocytic index is reported as 0.572. Compound `COc1ccc(C2CNC(=O)C2)cc1OC1CCCC1` (stereo unspecified) [Rolipram] has a synaptosome phagocytic index of 0.814. For `O=C1Nc2ccc(Cl)cc2[C@@](C#CC2CC2)(C(F)(F)F)O1` [Efavirenz], the synaptosome phagocytic index was 0.473. `NC(=O)c1cnccn1` [Pyrazinamide] showed a synaptosome phagocytic index of 1.21. With `O=c1n(CCCN2CCN(c3cccc(Cl)c3)CC2)nc2ccccn12` [Trazodone_(hydrochloride)] the synaptosome phagocytic index was 1.39. With `Cc1ncc([N+](=O)[O-])n1CCO` [Metronidazole] the synaptosome phagocytic index was 0.51. Compound `Cc1cc(Oc2cncnc2)cc(C(=O)Nc2ccc(F)cn2)n1` [Auglurant] has a synaptosome phagocytic index of 1.03. `CCc1cc2c(cc1N1CCC(N3CCOCC3)CC1)C(C)(C)c1[nH]c3cc(C#N)ccc3c1C2=O` [Alectinib] showed a synaptosome phagocytic index of 0.538. With `NC(=O)[C@H](Cc1c[nH]c2ccccc12)NC(=O)CNC(=O)[C@H](CCCN=C(N)N)NC(=O)[C@@H]1C[C@@H](O)CN1C(=O)[C@@H](N)Cc1ccc(F)cc1` [Nemifitide_(diTFA)] the synaptosome phagocytic index was 0.903. `COc1ccc(NS(=O)(=O)c2ccc(N)cc2)nn1` [Sulfamethoxypyridazine] was tested, and the synaptosome phagocytic index was 1.03. Work on `N[C@@H]1CONC1=O` [D-Cycloserine] yielded a synaptosome phagocytic index of 0.834. In the case of `NC(=O)c1ccc(OCCCN2CC3CCCC3C2)cc1` (stereo unspecified), the synaptosome phagocytic index is reported as 0.933. With `CC(=O)OCC(=O)[C@@]1(O)CC[C@H]2[C@@H]3CCC4=CC(=O)C=C[C@]4(C)[C@H]3[C@@H](O)C[C@@]21C` [Prednisolone_acetate] the synaptosome phagocytic index was 0.605. Work on `CNCCCN1c2ccccc2CCc2ccccc21` [Desipramine_hydrochloride] yielded a synaptosome phagocytic index of 1.13. `NC12CC3CC(CC(C3)C1)C2` [Amantadine_(hydrochloride)] showed a synaptosome phagocytic index of 1.02. Compound `NS(=O)(=O)Cc1noc2ccccc12` [Zonisamide] has a synaptosome phagocytic index of 0.742. In the case of `C=CC(N)CCC(=O)O` (stereo unspecified) [Vigabatrin], the synaptosome phagocytic index is reported as 0.918. In the case of `CC[C@]1(O)C[C@H]2CN(CCc3c([nH]c4ccccc34)[C@@](C(=O)OC)(c3cc4c(cc3OC)N(C=O)[C@H]3[C@@](O)(C(=O)OC)[C@H](OC(C)=O)[C@]5(CC)C=CCN6CC[C@]43[C@@H]65)C2)C1` [Vincristine_(sulfate)], the synaptosome phagocytic index is reported as 1.04. `Nc1cc(C(F)(F)F)c(-c2nc(N3CCOCC3)nc(N3CCOCC3)n2)cn1` [Bimiralisib] gave a synaptosome phagocytic index of 0.518. With `CC(=O)N1CCc2c(c(N3CCCc4cc(-c5cnn(C)c5)c(C(F)F)cc43)nn2C2CCOCC2)C1` the synaptosome phagocytic index was 0.59. `NC(=O)OCC(COC(N)=O)c1ccccc1` [Felbamate] was tested, and the synaptosome phagocytic index was 0.618. Compound `COC[C@@H](c1ccc(C(F)(F)F)cc1)N1CCN(C2(C)CCN(C(=O)c3c(C)ncnc3C)CC2)C[C@@H]1C` [Vicriviroc_(maleate)] has a synaptosome phagocytic index of 0.947. With `CCCCNc1ncc2c(-c3ccc(CN4CCN(C)CC4)cc3)cn([C@H]3CC[C@H](O)CC3)c2n1` the synaptosome phagocytic index was 0.246. With `CCN(CC)CC(=O)Nc1c(C)cccc1C` [Lidocaine] the synaptosome phagocytic index was 0.907. Work on `CN(C/C=C/C#CC(C)(C)C)Cc1cccc2ccccc12` [Terbinafine] yielded a synaptosome phagocytic index of 0.502. `C[C@H](c1ccc(F)cc1CCCC(=O)O)N(c1cc(F)ccc1F)S(=O)(=O)c1ccc(Cl)cc1` showed a synaptosome phagocytic index of 0.385. For `OC1(CN2CCC(COc3noc4cccc(O[C@@H]5CCOC5)c34)CC2)CCOCC1`, the synaptosome phagocytic index was 0.793.
